HEK cytotox – Cytotoxic Profiling in HEK 293 Cell Line of Diverse Libraries Using Quantitative High-Throughput Screening; Potency, µM (highest dose often 115 µM), inactives show at the top dose activity change, negative = cytotoxicity, most hits filed as inhibitors; HEK 293 viability, ATP luminescence (CellTiter-Glo), 48-72 h; AID 1345083, 2018; hit rate 6.6% among 94,000; further: nearly all actives have a fitted effect of over 60% in size
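HEK 293 seeded at 250 cells/well receive compound via pintool. After 48 or 72 hr at 37 degree Celsius, 5% CO2 and 95% humidity, CellTiter-Glo is dispensed and luminescence read following 10 min at room temperature.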
GPT2 inhibitor – Primary qHTS assay for inhibitors of Glutamate pyruvate transaminase 2 (GPT2); Alanine aminotransferase 2 (Homo sapiens), Q8TD30; Recombinant GPT2, coupled pyruvate oxidase/HRP Amplex Red fluorescence; Potency, µM (top dose mostly 57.7 µM), for inactives: at the highest dose activity change, negative = inhibition, usual class: inhibitors; hit rate 0.25% among 100,000; AID 1671188, 2021; further: nearly all actives have a fitted effect of over 60% in size
Target sequence (Q8TD30 whole entry, looked up): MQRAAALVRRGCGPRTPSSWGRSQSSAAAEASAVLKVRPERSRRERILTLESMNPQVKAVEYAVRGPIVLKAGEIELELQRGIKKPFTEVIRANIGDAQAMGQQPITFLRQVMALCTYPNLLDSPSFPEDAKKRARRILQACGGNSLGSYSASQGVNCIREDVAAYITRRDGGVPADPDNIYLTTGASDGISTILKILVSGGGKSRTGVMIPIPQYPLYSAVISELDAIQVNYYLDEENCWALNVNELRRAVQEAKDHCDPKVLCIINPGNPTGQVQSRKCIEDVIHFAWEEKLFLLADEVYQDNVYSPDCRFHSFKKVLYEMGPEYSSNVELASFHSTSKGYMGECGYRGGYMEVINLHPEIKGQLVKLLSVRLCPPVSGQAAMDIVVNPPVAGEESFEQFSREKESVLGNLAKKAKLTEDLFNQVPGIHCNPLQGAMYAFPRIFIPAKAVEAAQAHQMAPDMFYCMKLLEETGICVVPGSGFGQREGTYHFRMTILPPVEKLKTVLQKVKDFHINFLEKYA
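Recombinant GPT2 (10ng/uL) with 250uM a-KG and 2mM L-alanine, 30 min at room temperature, in HEPES pH 7.5 buffer. Pyruvate detected by pyruvate oxidase/HRP/Amplex Red fluorescence after 30 min in the dark; AOA (50uM) as positive control.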
hNpr1 antagonist – Natriuretic polypeptide receptor (hNpr1) antagonism - Primary qHTS. Potency, µM (doses to about 46.3 µM), for inactives: at the highest dose activity change, negative = inhibition, most hits filed as inhibitors. hit rate 1.6% among 76,000. HEK293 hNpr1 GloSensor cGMP, ANP-stimulated luminescence. AID 1347048, 2019; calls by dose curve; further: nearly all actives have a fitted effect of over 60% in size
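HEK293 cells stably expressing human Npr1 and cGMP GloSensor pGS-40F, loaded 2 h with 2% GloSensor reagent, given compound 30 min at room temperature. Luminescence read before and 20 min after 0.1 nM hNppA.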
NIH3T3 tox – Cytotoxic Profiling in NIH 3T3 Cell Line of Diverse Libraries Using Quantitative High-Throughput Screening; NIH 3T3 viability, CellTiter-Glo ATP luminescence, 48-72 h; Potency, µM (series often up to 96.7 µM), inactives show top-dose activity change, negative = cytotoxicity, usual class: inhibitors; hit rate 4.3% among 94,000; AID 1345082, 2018; further: nearly all actives have a fitted effect of over 55% in size
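First NIH 3T3 cells are plated at 400 cells/well; next compound is pinned in; then plates incubate 48 or 72 hr at 37 °C; finally CellTiter-Glo is added and luminescence read after 10 min.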
FLuc inh – Firefly luciferase inhibition profiling of diverse chemical library using quantitative high-throughput screening; Luciferin 4-monooxygenase (Photinus pyralis), P08659; purified P. pyralis luciferase, luminescence, biochemical; Potency, µM (series often up to 115 µM), actives largely listed as inhibitors; hit rate 2.5% among 76,000; further: nearly all actives have a fitted effect of over 65% in size
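Purified P. pyralis luciferase (10nM final) in 50mM Tris acetate pH 7.5, 10mM Mg acetate, 0.01% Tween-20, 0.05% BSA with 10uM D-luciferin and 10uM ATP. Compounds titrated qHTS. Luminescence imaged on CCD.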
Starred values were filed as active, the others as inactive; i = inactive; u = inconclusive; x = no result shown; [ ] = remark or other dose. The list is not random: actives were taken first. Their share in the collection is about 10%. Unless noted, the call rests on the fitted dose curve; in most records, active means well fitted curve in the direction sought with a large enough effect; inconclusive means small, poorly fitted or top-dose-only effect, or another doubt; inactive means no such curve, though single readings can be large; an effect the other way counts as inactive or inconclusive. On the % scale 0 is the no-effect control and ±100 the full control effect; potency means the concentration at half of the fitted maximal effect.

SMILES	HEK cytotox	GPT2 inhibitor	hNpr1 antagonist	NIH3T3 tox	FLuc inh
Cc1noc(-c2cn(C3CCN(C(=O)c4ccc(C)s4)CC3)nn2)n1	-9%	-8%	25%	-26%	i
COc1ccc(-c2ccc(C(=O)N3CCC(N[S+](C)(=O)[O-])CC3)cc2)nn1	-3%	x	x	-11%	x
CCN1c2cc(C(=O)Nc3cc(F)cc(F)c3)ccc2C(=O)N2CCCCC21 (configuration not stated)	35µM*	-9%	-12%	28µM*	i
CC(C)(O)c1cn(C2CCN(C(=O)c3ccccc3F)CC2)nn1	-1%	-2%	1%	-11%	i
CC(=O)N[C@@H]1CN(C(=O)c2csc(-c3cccnc3)n2)C[C@H]1C(C)C	-16%	-18%	-1%	-21%	i
COCCc1noc(-c2nc(-c3ccc4c(c3)OCO4)no2)n1	u	i	-17%	-4%	18µM*
CC(C)Oc1cccc(-c2nc(C(=O)NCc3ccccc3)cs2)c1	32µM*	i	u	u	i
O=C(NCCN1CCOCC1)c1cc2c(Oc3ccc(NC(=O)C4(C(=O)Nc5ccc(F)cc5)CC4)cc3)ccnc2[nH]1	x	4%	x	x	x
COCC1CN(C2CCC2)CC12CCN(Cc1ccc(OC)c(OC)c1)CC2 (configuration not stated)	u	i	-10%	u	i
CS(=O)(=O)N1CCC(Cc2ccc(C(=O)NCCc3ccccc3)cc2)CC1	11µM*	-4%	x	u	x
CCNC(=O)N1CCCC(c2noc(COc3ccccc3F)n2)C1 (configuration not stated)	-4%	i	1%	-17%	35µM*
COC(=O)N1CCN(C(=O)c2nc3cccnc3n(Cc3ccccc3)c2=O)CC1	-14%	i	x	-22%	x
NC(=O)N1CCCC(C(=O)N2CCN(c3nsc4ccccc34)CC2)C1 (configuration not stated)	25µM*	1%	1%	u	i
Cc1ccc(C)c(-c2cc3c(=O)n(CCNC(=O)c4ccc5ccccc5n4)ccn3n2)c1	35µM*	-1%	-18%	u	i
CNC(=O)c1cc(-c2ccc(OC)c(OC)c2)cc2c1OCCN2Cc1cccnc1	-12%[172 µM]	i	2%[70.6 µM]	22µM*	i
CC(=O)NC1(C)CN(c2ccc(OC(F)(F)F)cc2)C1	u	-9%[88.5 µM]	-13%[70.6 µM]	u	i
COC(=O)CC[C@H]1CNC(=O)[C@@H]2[C@@H](CCN2Cc2ccc(C(F)(F)F)cc2)N1C	u	u	-2%[70.6 µM]	-20%[174 µM]	i
CN1C[C@@H](NC(=O)Nc2ccc(C(F)(F)F)cc2)C[C@H]1c1nc(-c2ccc(Cl)cc2)no1	20µM*	0%	u	8.9µM*	i
COc1ccc(C(=O)N[C@H]2CO[C@H]3[C@@H]2OC[C@@H]3n2cc(-c3ccccn3)nn2)cc1	-24%[172 µM]	4%[88.5 µM]	-30%[70.6 µM]	u	i
Cn1ncc2c(NCCc3nnc(N)s3)nc(-c3ccncc3)nc21	-10%	-6%[11.5 µM]	10%	-30%	i
COc1ccc(C(=O)N[C@H]2C[C@@H](c3nc(-c4ccc(Cl)cc4)no3)N(C)C2)cc1	56µM*	i	u	u	u
CCc1cccc(C)c1NC(=O)Cn1ccn2nc(-c3ccccc3)c(CO)c2c1=O	u	i	9%	-7%	i
COCCc1noc(-c2ccccc2OC2CN(C(=O)CCn3nc(C)cc3C)C2)n1	12%	i	3%	i	i
O=C(CCn1cnnn1)N1CCCC(CCc2cccc(C(F)(F)F)c2)C1 (configuration not stated)	18µM*	u	-13%	u	i
O=C(NC(c1ccccc1)c1ccccc1)c1cnc2c(c1)N(C(=O)Cc1ccc(O)cc1)CCC2	-30%	u	-8%	u	i
SMILES	HEK cytotox	GPT2 inhibitor	hNpr1 antagonist	NIH3T3 tox	FLuc inh
Cc1nn(-c2ccccc2)c(C)c1CC(=O)N[C@@H]1COCC[C@@H]1OCC1CC1	i	-18%	6%	i	i
Cc1cc(C)n(CCC(=O)N2CC(Oc3cccc(-c4nc(-c5ccccc5)no4)c3)C2)n1	u	i	u	40µM*	28µM*
Cc1ccc(Nc2ccnc(N3CCCC(C(=O)N4CCCC4)C3)n2)cc1 (configuration not stated)	u	1%	x	28µM*	x
COc1cccc(C(=O)N2CCN(c3cc(-c4ccccc4)[nH]n3)CC2)c1OC	u	i	2%	u	i
O=C1NC(=NC2CCCCC2)C2(CCN([S+](=O)([O-])c3cccc(C(F)(F)F)c3)C2)N1c1cccnc1 (configuration not stated)	5%	3%	x	-27%	x
Cc1ccc(C(CC(=O)N2CCc3ccccc3C2)c2cn(C)c3ccccc23)cc1 (configuration not stated)	u	u	-18%	u	35µM*
COc1ccc(C(=O)NCCNC(=O)c2cccc(-c3ccc(SC)cc3)c2)cc1	u	i	x	u	x
O=C(Nc1ccccc1F)N1CC2CCC(C1)N2Cc1ccccc1	-6%	-19%	x	-15%	x
COc1ccc2c3c1CN(C(=O)NCc1ccccc1)CC3=CC(C)(C)CO2	40µM*	x	x	u	x
COc1cccc(-c2ccc3c(n2)CN(Cc2ccc(F)cc2)C(=O)CO3)c1	89µM*	i	u	u	i
O=C(Cc1ccc(N(Cc2ccccc2)C(=O)c2ccco2)cc1)Nc1ccccc1	35µM*	i	-15%	u	u
CC1=C[C@@H](CNCc2ccc(F)cc2)[C@H](C(C)C)C[C@H]1Cc1nnc(C)o1	u	2%[88.5 µM]	-13%[70.6 µM]	u	i
COc1ccc(OCc2nc3c(n2Cc2ccccc2)C(=O)N(Cc2ccccc2)CCN3)cc1OC	u	-7%	2%	u	i
Cc1nc(CN2Cc3nc(-c4cc5ccccc5o4)ccc3OCC2=O)cs1	63µM*	-13%[88.5 µM]	u	u	u
CN1CCN(Cc2cccc(OCC(O)CN3CCOCC3)c2)CC1(C)C (configuration not stated)	-14%	i	1%	-1%	i
O=C(CN1C(=O)NC2(CCCCC2)C1=O)Nc1ccc(C(F)(F)F)cc1	28µM*	i	0%	u	i
COc1ccccc1CNC[C@H]1Cn2cc(-c3ccc(C)cc3)nc2CO1	100µM*	-12%[88.5 µM]	0%[70.6 µM]	100µM*	u

Screens deposited in PubChem by National Center for Advancing Translational Sciences (NCATS).
